Out of some 1,200 compounds screened, about 60 (5%) were called active. About 1% were inconclusive and are not listed.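 Rule for the calls: active = Decreasing signal and fitted IC50 at most twice the top valid tested dose; inconclusive = Bad fit or a level curve showing 30 to 70% inhibition; inactive = the rest.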 Not all results are given here. Entries with a potency or affinity are not part of this list.
molecular target: NAD-dependent protein deacylase sirtuin-5, mitochondrial (Homo sapiens) (UniProt Q9NXA8); experiment: sirtuin-5 deacylation blockers, concentration series – biochemical, fluorescence imaging, cherry-pick, set 5, dose response (AID 720591); conditions: Purified SirT5, succinyl-peptide AMC, trypsin-coupled fluorescence; series mostly up to 15 µM; activity change, negative = inhibition: at the top concentration;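 note: 0% = median of neutral control wells and -100% = median of positive control wells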
Sequence (Q9NXA8 whole entry, looked up): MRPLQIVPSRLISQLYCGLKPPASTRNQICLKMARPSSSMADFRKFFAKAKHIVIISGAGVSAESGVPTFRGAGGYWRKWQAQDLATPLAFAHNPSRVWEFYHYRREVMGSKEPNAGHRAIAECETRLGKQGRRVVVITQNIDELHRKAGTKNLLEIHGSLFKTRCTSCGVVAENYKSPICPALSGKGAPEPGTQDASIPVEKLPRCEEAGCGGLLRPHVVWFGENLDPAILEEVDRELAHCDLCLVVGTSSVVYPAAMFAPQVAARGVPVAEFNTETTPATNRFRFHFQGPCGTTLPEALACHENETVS

Activity change, negative = inhibition, inactive:
Cc1ccc(CNC(=O)CCCCCNC(=O)N2CCn3c2nc2ccccc23)cc1 -20.1%
O=C(NC1CCCCC1)c1ccc(S(=O)(=O)c2ccccc2)cc1 -29.3%
CCOC(=O)C1CCN(C(=O)Cn2cc(C(=O)OC)c3ccccc32)CC1 -21.2%
COc1ccc(NC(=O)CN2CCN(c3ccccn3)CC2)cc1Cl 5.95%
C=C(C)COc1ccc(-c2ncncc2-c2ccc(OC)cc2)c(O)c1 4.58%
COc1ccc(-c2csc3nc(C(C)C)oc(=O)c23)cc1OC -30.7%
Cn1cc(C(=O)NCCc2ccccc2)c(=O)c2cc(S(=O)(=O)N3CCOCC3)ccc21 3.07%
CC(C)c1ccccc1NC(=O)c1cnccn1 -32.5%
O=C(c1ccccc1)c1coc2ccc(O)c(Cl)c12 -19.4%
O=C(O)CCC(=O)Nc1ccc(-c2nc3ccc(C(=O)c4ccccc4)cc3[nH]2)cc1 -28.6%
Nc1nc(-c2ccc(C(=O)O)cc2)cs1 -22.5%
CC(C)(C)C(=O)Oc1cccc(Nc2ncnc3ccccc23)c1 -14.3%
Cc1ccc(S(=O)(=O)NCC(=O)OCC(=O)NCc2ccc(F)cc2)cc1 -17%
Cc1nnc(SCC(=O)Nc2ncc3c(n2)CC(c2ccccc2)CC3=O)s1 (stereo unspecified) -14%
Cc1ccc(S(=O)(=O)Nc2ccc(N(C)C)cc2)cc1 -8.19%
COc1ccc(N2CC(NC(=O)N3CCc4ccccc43)CC2=O)cc1OC (stereo unspecified) -30%
CN(C)CCOC(=O)NCC12CC3CC(CC(C3)C1)C2 -14.8%
C[C@@H]1CN([C@@H](C)CO)C(=O)CCCn2nncc2CO[C@H]1CN(C)C(=O)C1CCCCC1 -4.24%
CCCCCCN1C[C@@H](O)[C@H](n2cc(COC(=O)c3ccccc3)nn2)C[C@@H]1c1ccc(C)cc1 11.7%
C[C@H]1COc2cc(NCCO)ccc2S(=O)(=O)N1 19.8%
Cc1ccc(S(=O)(=O)N2C[C@@H]3CCCC[C@@H]3[C@@H](C)[C@H]2c2cn(Cc3ccccc3)c3ncccc23)cc1 14.3%
CCOc1ccccc1NC(=O)CN1c2cccc3cccc(c23)S1(=O)=O 12.7%
Nn1c(C2CCC2)nc2cc(Cl)ccc2c1=O -25.2%
CCC(C)C(CO)NCCCn1cnc2c(SC)ncnc21 (stereo unspecified) 4.95%
Cc1nc(NC(=O)c2cc3ccccc3o2)sc1C 7.97%
Cc1csc(NC(=O)c2cc3ccccc3o2)n1 12.3%
Cc1ccc(OCCNC(=O)C2CCCCC2)cc1 7.97%
Cc1cc(C)c2c(CN3CCOCC3)cc(=O)oc2c1 2.2%
COc1ccc(CNC(=O)CCn2ccc3cc(S(=O)(=O)N4CCCC4)ccc32)cc1 -22.9%
COc1ccc(CN(C(=O)c2ccco2)c2ccc(C)cc2)cc1OC -33.2%
COc1ccc(CN(C(=O)c2ccco2)c2ccccc2)cc1 13.5%
CN1C(=O)[C@H]2[C@@H](C3CC3)N3C(=O)CN(CCO)C(=O)[C@@]3(Cc3ccccc3)[C@H]2C1=O -16.4%
CCOc1ccc(-c2noc(CCCC(=O)NC3CCCC3)n2)cc1OC 1.29%
CCCCCNC(=O)C(c1cc2ccccc2o1)n1c(=O)c(-c2ccccc2)nc2ccccc21 (stereo unspecified) -20.3%
COc1ccc(CCNC(=O)COC(=O)CCC(=O)c2ccc(F)cc2)cc1OC 16.3%
CCCCCCNC(=O)c1ccc(Br)o1 2.66%
COc1cc(C(=O)NCC2(N(C)C)CCCCC2)ccc1OCc1ccccc1 5.49%
Cn1c(NCCCO)nc2c1c(=O)n(Cc1ccccc1F)c(=O)n2C 5.2%
CC(=O)c1cc(-c2ccc(F)cc2)n(CCC(=O)NC(C)(C)C)c1C 40.1%
CCCCNC(=O)C[C@@H]1C[C@@]2(C(=O)OC)CC(C)(C)CC=C2N(Cc2ccco2)C1=O 2.48%
COC(CNC(=O)CC1C(=O)N(Cc2ccccc2)C(C)c2nc3ccccc3n21)OC (stereo unspecified) 16.8%
Cc1ccc(S(=O)(=O)N2C[C@@H](C)[C@]3(C2)[C@H](O)[C@H](OC(=O)NCc2ccco2)C[C@H]2C(=O)N(c4ccccc4)C(=O)[C@H]23)cc1 -12.3%
OC[C@@H]1CN(Cc2cccs2)C[C@H](n2cnc3c(Nc4ccccc4)ncnc32)O1 1.28%
CCc1cc2c(=O)c(-c3nc4ccccc4n3C)coc2c(CN2CCCCC2)c1O 32.2%
Cc1ccc(NC(=O)c2ccc3c(c2)CCN3S(C)(=O)=O)cc1 11.9%
Cc1cc(C)cc(N(C(=O)CCC(=O)Nc2cc(C)on2)C(C(=O)NC2CCCC2)c2ccco2)c1 (stereo unspecified) -2.73%
COc1ccc(CC(=O)NCC2CCCN(Cc3ccc(OC(F)(F)F)cc3)C2)cc1 (stereo unspecified) -23.7%
CCOC(=O)C(Cc1ccc(NC(C)=O)cc1)N1C(=O)c2ccccc2C1=O (stereo unspecified) -8.71%
O=C(OCC(=O)N1CCCC1)c1cc(Br)ccc1Cl -18.6%
COc1ccccc1-c1cc(C(=O)NC(C)C)no1 -1.51%
Oc1ccc(-c2n[nH]c(C(F)(F)F)c2-c2ccccc2)c(O)c1 -7.08%
CC1c2nc3ccccc3n2C(CC(=O)NC2CC2)C(=O)N1Cc1ccccc1 (stereo unspecified) 4.72%
Cc1ccc(Cn2c(N3CCN(C)CC3)nc3c2c(=O)[nH]c(=O)n3C)cc1 -22.3%
Cn1c(=O)[nH]c(=O)c2c1nc(N1CCNCC1)n2Cc1ccccc1 15.6%
Oc1ccc(-c2nccc(-c3ccc(Cl)cc3Cl)n2)cc1 -31.7%
Cc1ccc(-c2nc3c(Cl)cc(C(F)(F)F)cn3c2Cc2cccc(F)c2)cc1 6.86%
CC(=O)c1cccc(NC(=O)CCS(=O)(=O)c2ccc(Br)s2)c1 -17.1%
O=C(Nc1ccc2c(c1)OCCO2)C(c1ccnc2ccccc12)N1CCN(c2ccc(F)cc2)CC1 (stereo unspecified) 18.7%
C=CC[C@H](CC(=O)N(CCO)Cc1ccccc1)C(=O)N[C@@H](COC(=O)[C@H](CC=C)CC(=O)OC(C)(C)C)Cc1c[nH]c2ccccc12 17%
CSc1nc(N)nc2c1ncn2CC(=O)NCC1CCCO1 (stereo unspecified) 5.49%
O=C(NCc1ccc(F)cc1)C1CC(=O)N(C2CCCCC2)C1 (stereo unspecified) -24.7%
Cc1cc(C)c(NC(=O)CN(C)C(=O)CNC(=O)c2cccs2)c(C)c1 -17.8%
O=C(Nc1ccccc1Cl)c1cccs1 -20.1%
COc1ccccc1CCNS(=O)(=O)c1cc2c3c(c1)C(C)C(=O)N3CCC2 (stereo unspecified) -29.6%
COc1ccc(Nc2oc(-c3ccco3)nc2S(=O)(=O)c2ccc(F)cc2)cc1 -8.04%
Cc1nn(CC(=O)N(C)C)c(=O)c2ccccc12 -8.69%
Cc1ccc(S(=O)(=O)c2nc(Cc3ccccc3)oc2N2CCOCC2)cc1 -13.3%
Cc1ccc(C(C(=O)NC(C)(C)C)N(C(=O)CCC(=O)Nc2ccccn2)c2ccccc2F)cc1 (stereo unspecified) -3.12%
CO/N=C(\C(=O)N[C@@H]1C(=O)N2C(C(=O)O)=C(COC(C)=O)CS[C@H]12)c1csc(N)n1 (stereo in doubt) -15.9%
Cc1ccc(-c2ccc(=O)n(CC(=O)Nc3ccc4c(c3)OCCO4)n2)cc1 16.6%
COc1ccc(N2CCN(C(=O)CN(C)S(=O)(=O)c3cc(C)ccc3OC)CC2)cc1 -6.06%
N[C@@H](CO)c1nnc([C@H](Cc2ccc(O)cc2)NC(=O)C2CCNCC2)o1 -9.88%
O=S(=O)(CCc1ccncc1)c1ccc(Cl)cc1 7.83%
NCC(O)CN(c1ccccc1)c1ccccc1 (stereo unspecified) 0.799%
O=C(c1cccc(F)c1)N1CCCC(C(=O)N2CCCCCC2)C1 (stereo unspecified) 16.1%
O=C(c1cccc(F)c1)N1CCCC(C(=O)N2CCCCC2)C1 (stereo unspecified) -26.3%
CC(=O)Nc1ccc(S(=O)(=O)Nc2ccc(-n3cnnn3)cc2)cc1 -11.7%
O=C(Nc1ccc(F)cc1)C1CC(=O)n2ncnc2N1 (stereo unspecified) -19.7%
C[C@H](CO)N1C[C@H](C)[C@@H](CN(C)Cc2ccccn2)Oc2ncc(Br)cc2C1=O -20.5%
N#Cc1c(SCC(=O)Nc2nccs2)sc2c(O)cc(=O)[nH]c12 -20.5%
Cc1csc(NC(=O)CSc2sc3c(O)cc(=O)[nH]c3c2C#N)n1 -33.2%
CC(=O)N1N=C(N)SC12CCCC2 -1.47%
C[C@H]1CN([C@@H](C)CO)C(=O)c2cc(Br)cnc2O[C@H]1CN(C)C(=O)c1ccccn1 24.1%
CC(C)NC(=O)N(C)C[C@@H]1OCc2cnnn2CCCC(=O)N([C@@H](C)CO)C[C@H]1C 10.8%
C[C@@H]1CN([C@H](C)CO)C(=O)CCCn2nncc2CO[C@H]1CN(C)C(=O)Nc1cccc2ccccc12 11.2%
Cc1ccnc(NS(=O)(=O)c2ccc(NC(=O)Cc3ccc(F)cc3)cc2)n1 18%
Cc1noc(C)c1COc1ccc(C(=O)N2CCN(S(=O)(=O)c3cccc(F)c3)CC2)cc1 -6.62%
COc1ccc(NC(=O)CN(c2ccc(Cl)cc2)S(C)(=O)=O)cc1OC 3.15%
O=C(COC(=O)CC1CC2CCC1C2)NCc1ccccc1 (stereo unspecified) 15.9%
O=C(COC(=O)CC1CC2CCC1C2)Nc1ccc(F)cc1 (stereo unspecified) 6.05%
COc1ccccc1OCCSc1nc2ccccc2n1CC(O)CO (stereo unspecified) -18.9%
COc1cc(C(=O)NCCCc2nc3ccccc3n2Cc2cc(C)ccc2C)cc(OC)c1OC 9.81%
c1ccc(CCc2nc(-c3ccc(-n4cccc4)cc3)no2)cc1 16.5%
Cc1ccc(-c2noc(CN(C)C(=O)c3ccc(Br)o3)n2)cc1 -17.4%
Cc1ccc(CNC(=O)C2CCCN(S(=O)(=O)N3CC(C)CC(C)C3)C2)cc1 (stereo unspecified) -20.4%
O=C(COc1ccccc1)Nc1ncn[nH]1 -8.98%
COc1cc(C)c(CN2CCN(CC(=O)Nc3ccccc3C(=O)NC3CC3)CC2)cc1OC -25.6%
O=C1CCC(C(=O)N2CCCCCC2)CN1Cc1cccc(C(F)(F)F)c1 (stereo unspecified) -29.3%
CCOC(=O)c1c(C)[nH]c(C)c1C(=O)COC(=O)c1cccc(C)c1O -9.02%
CCOC(=O)c1c(C)[nH]c(C)c1C(=O)COC(=O)c1cc2ccccc2cc1O 7.04%
CCOc1ccc(CCNC(=O)Cn2nc(C)c3c(C)n(-c4ccccc4)nc3c2=O)cc1 -21.5%
CC1=C(C(=O)N2CCOCC2)CC(CC(=O)NCC2CCCCC2)C(=O)N1CCC1=CCCCC1 (stereo unspecified) 31.4%
COC(=O)[C@]12CCCCC=C1N(Cc1cccc3ccccc13)C(=O)[C@H](CC(=O)NCC1CCCCC1)C2 -6.36%
NC(=O)c1ccc(NC(=O)CCCc2nc(-c3ccccc3Cl)no2)cc1 -28.1%
Cc1ccc2c(c1)CO[C@@]21O[C@H](CCO)C[C@H](O)[C@H]1O 3.11%
Cc1cccc(NC(=O)C2CCN(C(=O)c3ccco3)CC2)c1C -16.4%
Cc1ccc(NC(=O)C2CCN(C(=O)c3ccco3)CC2)cc1 12%
CC(C)CCN1CCN(Cc2cnc(N3CCCC3)s2)CC1CCO (stereo unspecified) 10.1%
O=C(Cc1cccs1)N1CCN(S(=O)(=O)c2ccc(Cl)c(C(F)(F)F)c2)CC1 -18.7%
C/C(N)=C(/C#N)C(=O)CSc1nnc(Nc2ccccc2)s1 -26.5%
CCSc1nnc(NC(=O)Cc2ccc(OC)cc2)s1 -29.4%
Cc1ccc(OCCSc2nc3ccccc3n2CCC(=O)O)cc1 -29.2%
CCc1ccc(S(=O)(=O)c2ccc(-n3nc(C)cc3N)cc2)cc1 21.2%
c1ccc(CCn2nnc3ccccc32)cc1 16.6%
CCOC(=O)c1c(-c2ccc(C)cc2)csc1NC(=O)CCN1CC(C)OC(C)C1 (stereo unspecified) 10.9%
CC1C(=O)N2CCCc3cc(S(=O)(=O)N4CCCCC4)cc1c32 (stereo unspecified) 10.4%
CCCCNC(=O)CC1C(=O)N(Cc2ccccc2)C(C)c2nc3ccccc3n21 (stereo unspecified) -23.2%
CCCNC(=O)CC1C(=O)N(Cc2ccccc2)C(C)c2nc3ccccc3n21 (stereo unspecified) -35.5%
CCCCCCN1CCN(C2CN(C3CCCCC3)S(=O)(=O)C2)CC1 (stereo unspecified) 24.6%
CCN(c1ccccc1)S(=O)(=O)c1nnc(NC(=O)C(C)(C)C)s1 -1.58%
COc1ccc(C(CNC(=O)c2cccc(S(=O)(=O)N3CCCCC3)c2)N2CCCC2)cc1 (stereo unspecified) -22.6%
